Reference: PubChem BioAssay (NCI)
The panel holds about 79,000 compounds, 15% with a hit somewhere; the sample as a whole holds those more often. Values without a mark were called inactive. Calls of active or inactive are those of the source. Cut-off read from the data, not from the text of the source: active = growth inhibition above about 70%; inactive = the rest.

Experiment: NCI Yeast Anticancer Drug Screen. Data for the mlh1 strain (AID 171);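 note: 0% = growth of vehicle-treated control cultures of the same strain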
Settings: S. cerevisiae mlh1 strain growth inhibition, stronger effect = higher value
Procedure: Growth inhibition of yeast strains with defined genetic alterations is measured as a screen for potential anti-cancer activity. Selected strains with alterations in DNA damage repair or cell cycle control were exposed to compounds and growth inhibition was measured relative to vehicle treated controls. The strain used in this assay is mlh1

| Compound | growth inhibition (at 1.2 µM) [%] | growth inhibition (at 3.7 µM) [%] | growth inhibition (at 11.0 µM) | growth inhibition (at 33.0 µM) | growth inhibition (at 100.0 µM) |
| --- | --- | --- | --- | --- | --- |
| CC(C)C1=CC2=C[C@H](O)[C@H]3C(C)(C)CCC[C@]3(C)C2=C(O)C1=O | -13 | 23 | 99% (active) | 99% (active) | 94% (active) |
| CC(Br)C(=O)c1ccc2cc(Br)c3ccccc3c2c1 (stereo not given) | 4 | 4 | 6% | -11% | 17% |
| O=C1CSC(/C=C/c2ccccc2)N1c1ccc(-c2ccc(-n3c(-c4ccccc4)nc4ccccc4c3=O)cc2)cc1 (stereo not given) | -2 | -1 | -2% | 18% | 77% (active) |
| O=c1ssc2ncccc12 | 9 | 20 | 56% | 95% (active) | 99% (active) |
| C=C(CN(C)C)C(=O)c1cc(C)ccc1C | 12 | 32 | 89% (active) | 99% (active) | 99% (active) |
| Oc1ccc2ccccc2c1C(c1ccc(Cl)cc1)c1c(O)ccc2ccccc12 | -41 | -25 | -32% | 26% | 85% (active) |
| Cc1ccc(S(=O)(=O)Oc2cc(Cl)c(Cl)cc2Cl)cc1 | 1 | 1 | 2% | -6% | 8% |
| BrCc1cccc2ccc3cccc(CBr)c3c12 | -3 | -3 | -2% | -2% | 1% |
